For 40 sequences, binding signal results are on record in article PMC7862700, “An all-to-all approach to the identification of sequence-specific readers for epigenetic DNA modifications on cytosine”.

The assay addresses T1, ELK1 (Homo sapiens, UniProt P19419 1-428).
T1 sequence: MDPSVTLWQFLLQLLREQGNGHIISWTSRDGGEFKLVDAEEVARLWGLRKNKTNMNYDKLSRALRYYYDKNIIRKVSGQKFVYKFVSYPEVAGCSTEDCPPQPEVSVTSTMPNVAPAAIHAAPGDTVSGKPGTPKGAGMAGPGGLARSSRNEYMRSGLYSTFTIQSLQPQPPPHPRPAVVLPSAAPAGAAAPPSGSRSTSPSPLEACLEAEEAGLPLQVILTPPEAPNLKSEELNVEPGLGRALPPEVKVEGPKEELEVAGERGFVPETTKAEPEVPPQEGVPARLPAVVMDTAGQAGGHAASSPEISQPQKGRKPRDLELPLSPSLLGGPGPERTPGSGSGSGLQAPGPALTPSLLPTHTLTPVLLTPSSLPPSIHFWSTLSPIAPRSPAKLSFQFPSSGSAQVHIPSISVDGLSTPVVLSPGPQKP
Put plainly: DAPPL (digital affinity profiling via proximity ligation, sequencing); 10 mM Tris-HCl pH 7.5, 50 mM NaCl, 1 mM DTT, 4% glycerol, room temperature, 30 min; GST-TFs on glutathione beads, 16-mer random dsDNA library, 0.1% formaldehyde crosslink after washing; high values mean tight binding. To be noted: protein: recombinant; tags: N-terminal GST; dsDNA, one strand shown. An outline of the steps: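 In yeast, human transcription factors were expressed with a GST fusion, then pulled down on glutathione beads and given DNA barcodes. Pooled with a tag-only sample, they were exposed to 200 nmole of a 16-mer random double-stranded DNA library (Tris/NaCl/DTT/glycerol buffer, room temperature, 30 min), washed, crosslinked with 0.1% formaldehyde, proximity-ligated using BsaI/T4 ligase for 1 h at 37 °C, PCR-amplified and read on an Illumina NextSeq500. Each hexamer's frequency of reads for a factor, divided by the matching frequency for the tag-only sample, gives the binding signal.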
As to TGCTTT, the binding signal was 1.12 fold enrichment (6-mer frequency, TF over GST control). Regarding CTAGAT, the binding signal is 1.18 fold enrichment (6-mer frequency, TF over GST control). CTCTAC: the binding signal is 1.51 fold enrichment (6-mer frequency, TF over GST control).

For CTTGCT, the binding signal was 1.35 fold enrichment (6-mer frequency, TF over GST control).

As for TCGATT, the binding signal is 1.11 fold enrichment (6-mer frequency, TF over GST control).

Take GAAAAT: the binding signal is 1.07 fold enrichment (6-mer frequency, TF over GST control). Under TCCTTG stands 1.31 fold enrichment (6-mer frequency, TF over GST control). Next, CCTAGC: 1.1 fold enrichment (6-mer frequency, TF over GST control).

On to AGCTTC, for which the binding signal is 1.86 fold enrichment (6-mer frequency, TF over GST control). Regarding CGTACT, the binding signal was 1.17 fold enrichment (6-mer frequency, TF over GST control). Consider TCTGGC, for which the binding signal was 1.26 fold enrichment (6-mer frequency, TF over GST control).

As to TCAAAC, the binding signal is 1.25 fold enrichment (6-mer frequency, TF over GST control). Under TTTCGA stands 1.45 fold enrichment (6-mer frequency, TF over GST control).

With GTATCT, the binding signal is 1.19 fold enrichment (6-mer frequency, TF over GST control). TTTCAT: the binding signal is 1.09 fold enrichment (6-mer frequency, TF over GST control). TATGTA: the binding signal was 1.25 fold enrichment (6-mer frequency, TF over GST control).

For CGCCCT, the binding signal is 1.36 fold enrichment (6-mer frequency, TF over GST control). TTTGAT: the binding signal was 1.36 fold enrichment (6-mer frequency, TF over GST control). In the case of TATGGC, the binding signal was 1.29 fold enrichment (6-mer frequency, TF over GST control).

For the sequence TATCAT, the binding signal was 1.18 fold enrichment (6-mer frequency, TF over GST control).

Take CTTCAC: the binding signal is 1.42 fold enrichment (6-mer frequency, TF over GST control). With CTACCT, the binding signal was 1.46 fold enrichment (6-mer frequency, TF over GST control). Under ATGAAC stands 1.28 fold enrichment (6-mer frequency, TF over GST control); under GATGAT, 1.37 fold enrichment (6-mer frequency, TF over GST control); under ATAGTA, 1.18 fold enrichment (6-mer frequency, TF over GST control). Consider TCATCT, for which the binding signal was 1.28 fold enrichment (6-mer frequency, TF over GST control). As to ATACAG, the binding signal is 1.11 fold enrichment (6-mer frequency, TF over GST control). Under AAAATA stands 1.12 fold enrichment (6-mer frequency, TF over GST control). As to AACTAA, the binding signal is 1.27 fold enrichment (6-mer frequency, TF over GST control). Next, GCGCTT: 1.36 fold enrichment (6-mer frequency, TF over GST control); GCCTTA: 1.21 fold enrichment (6-mer frequency, TF over GST control). Next, AAATGA: 1.32 fold enrichment (6-mer frequency, TF over GST control); TACGCT: 1.26 fold enrichment (6-mer frequency, TF over GST control); TCCGCT: 2.38 fold enrichment (6-mer frequency, TF over GST control).

On to CCTCCA, for which the binding signal is 1.5 fold enrichment (6-mer frequency, TF over GST control). Next, TCCTAG: 1.11 fold enrichment (6-mer frequency, TF over GST control). As for TCTTTA, the binding signal is 1.25 fold enrichment (6-mer frequency, TF over GST control). Take ATGTTT: the binding signal was 1.37 fold enrichment (6-mer frequency, TF over GST control). As for GAACTA, the binding signal is 1.39 fold enrichment (6-mer frequency, TF over GST control). Regarding CTCAAC, the binding signal was 1.32 fold enrichment (6-mer frequency, TF over GST control).
